In PubChem BioAssay (NCATS):
Records with an inconclusive call do not appear. Activity calls are given as the source filed them. The call rests on the fitted dose curve; in most records, active means well fitted curve in the direction sought with a large enough effect; inconclusive means small, poorly fitted or top-dose-only effect, or another doubt; inactive means no such curve, though single readings can be large; an effect the other way counts as inactive or inconclusive.

Tests used:
[1] = Quantitative High-Throughput drug screen in 47 multiple myeloma cell lines against the NCATS MIPE library collection: JIM3_ECACC cell viability assay (AID 1918963; further: nearly all actives have a fitted effect of over 35% in size; further: potency means the concentration at half of the fitted maximal effect)
How it was run: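 Steps: seed 500 cells per well; pin-transfer MIPE 4.0 library; incubate 48 h at 37C, 5% CO2, humidified; add CellTiter-Glo, 5 min room temperature; read luminescence.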

[2] = Quantitative High-Throughput drug screen in 47 multiple myeloma cell lines against the NCATS MIPE library collection: INA6_PLB cell viability assay (AID 1918965; further: potency means the concentration at half of the fitted maximal effect; nearly all actives have a fitted effect of over 55% in size)
How it was run: (§1)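 CellTiter-Glo luminescence (ATP) after 48 h compound exposure, 37C/5% CO2; 500 cells/well; MIPE 4.0 approved/investigational drugs pinned in; DMSO = 100%, media only = 0% viability.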

[3] = Quantitative High-Throughput drug screen in 47 multiple myeloma cell lines against the NCATS MIPE library collection: JJN3_DSMZ cell viability assay (AID 1918966; further: nearly all actives have a fitted effect of over 50% in size; further: potency means the concentration at half of the fitted maximal effect)
How it was run: (§2)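 We plated 500 myeloma cells per well, pinned in MIPE 4.0 compounds, and incubated for 48 hours at 37C. ATP was then quantified with CellTiter-Glo, with DMSO and media-only wells defining 100% and 0%.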

[4] = Quantitative High-Throughput drug screen in 47 multiple myeloma cell lines against the NCATS MIPE library collection: H1112_PLB cell viability assay (AID 1918967; further: nearly all actives have a fitted effect of over 30% in size; further: potency means the concentration at half of the fitted maximal effect)
How it was run: as §2

[5] = Quantitative High-Throughput drug screen in 47 multiple myeloma cell lines against the NCATS MIPE library collection: Karpas25_ECACC cell viability assay (AID 1918968; further: nearly all actives have a fitted effect of over 35% in size; further: potency means the concentration at half of the fitted maximal effect)
How it was run: as §2

[6] = Quantitative High-Throughput drug screen in 47 multiple myeloma cell lines against the NCATS MIPE library collection: KMS12BM_JCRB cell viability assay (AID 1918971); further: nearly all actives have a fitted effect of over 35% in size; further: potency means the concentration at half of the fitted maximal effect
How it was run: (§3)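 Approved and investigational drugs from MIPE 4.0 were added by pin tool to 500 cells per well. After 48 hours at 37C, ATP-based CellTiter-Glo luminescence indicated remaining viability.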

[7] = Quantitative High-Throughput drug screen in 47 multiple myeloma cell lines against the NCATS MIPE library collection: KMS12PE_JCRB cell viability assay (AID 1918972); further: nearly all actives have a fitted effect of over 30% in size; further: potency means the concentration at half of the fitted maximal effect
How it was run: as §1

[8] = Quantitative High-Throughput drug screen in 47 multiple myeloma cell lines against the NCATS MIPE library collection: KMS20_JCRB cell viability assay (AID 1918973); further: nearly all actives have a fitted effect of over 45% in size; further: potency means the concentration at half of the fitted maximal effect
How it was run: as §2

[9] = Quantitative High-Throughput drug screen in 47 multiple myeloma cell lines against the NCATS MIPE library collection: MMM1_PLB cell viability assay (AID 1918976); further: potency means the concentration at half of the fitted maximal effect; nearly all actives have a fitted effect of over 35% in size
How it was run: (§4)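 500 cells/well; MIPE 4.0 drugs pin-transferred; 48 h, 37C, 5% CO2. CellTiter-Glo, 5 min RT, luminescence. Controls: DMSO 100%, media 0%.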

[10] = Quantitative High-Throughput drug screen in 47 multiple myeloma cell lines against the NCATS MIPE library collection: MOLP8_DSMZ cell viability assay (AID 1918977); further: nearly all actives have a fitted effect of over 45% in size; further: potency means the concentration at half of the fitted maximal effect
How it was run: as §4

[11] = Quantitative High-Throughput drug screen in 47 multiple myeloma cell lines against the NCATS MIPE library collection: NCIH929_DSMZ cell viability assay (AID 1918978); further: nearly all actives have a fitted effect of over 35% in size; further: potency means the concentration at half of the fitted maximal effect
How it was run: as §4

[12] = Quantitative High-Throughput drug screen in 47 multiple myeloma cell lines against the NCATS MIPE library collection: OCIMY1_PLB cell viability assay (AID 1918979); further: nearly all actives have a fitted effect of over 35% in size; further: potency means the concentration at half of the fitted maximal effect
How it was run: as §4

[13] = Quantitative High-Throughput drug screen in 47 multiple myeloma cell lines against the NCATS MIPE library collection: MM1S_ATCC cell viability assay (AID 1918980); further: nearly all actives have a fitted effect of over 45% in size; further: potency means the concentration at half of the fitted maximal effect
How it was run: as §4

[14] = Quantitative High-Throughput drug screen in 47 multiple myeloma cell lines against the NCATS MIPE library collection: MM1R_ATCC cell viability assay (AID 1918981); further: nearly all actives have a fitted effect of over 35% in size; further: potency means the concentration at half of the fitted maximal effect
How it was run: as §4

[15] = Quantitative High-Throughput drug screen in 47 multiple myeloma cell lines against the NCATS MIPE library collection: LP1_DSMZ cell viability assay (AID 1918982); further: nearly all actives have a fitted effect of over 35% in size; further: potency means the concentration at half of the fitted maximal effect
How it was run: as §4

[16] = Quantitative High-Throughput drug screen in 47 multiple myeloma cell lines against the NCATS MIPE library collection: JIM1_ECACC cell viability assay (AID 1918964; further: potency means the concentration at half of the fitted maximal effect)
How it was run: as §2

[17] = Quantitative High-Throughput drug screen in 47 multiple myeloma cell lines against the NCATS MIPE library collection: KMS27_JCRB cell viability assay (AID 1918970); further: nearly all actives have a fitted effect of over 30% in size; further: potency means the concentration at half of the fitted maximal effect
How it was run: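 CellTiter-Glo luminescence after 48 h drug exposure at 37 °C; 500 cells/well, 1536-well format, pin-tool compound addition; DMSO = 100%, media-only = 0% viability.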

[18] = Quantitative High-Throughput drug screen in 47 multiple myeloma cell lines against the NCATS MIPE library collection: KMS26_JCRB cell viability assay (AID 1918975); further: nearly all actives have a fitted effect of over 45% in size; further: potency means the concentration at half of the fitted maximal effect
How it was run: as §3

[19] = Quantitative High-Throughput drug screen in 47 multiple myeloma cell lines against the NCATS MIPE library collection: KMS21BM_JCRB cell viability assay (AID 1918974); conditions: ATP luminescence, 48 h; viability: at 45.8 µM (top of the series) unless noted
How it was run: as §2

Cc1ccc(Nc2cc(-c3cccc(N4C(=O)c5ccccc5C4=O)c3)ncn2)cc1NS(C)(=O)=O
active: Potency [1] 18.7 µM | Potency [2] 16.6 µM | Potency [3] 18.7 µM | Potency [4] 18.7 µM | Potency [5] 11.8 µM | Potency [6] 20.9 µM | Potency [7] 26.4 µM | Potency [8] 26.4 µM | Potency [9] 20.9 µM | Potency [10] 20.9 µM | Potency [11] 3.32 µM | Potency [13] 20.9 µM | Potency [14] 23.5 µM | Potency [15] 26.4 µM
inactive: Potency [12]

COc1ccc2c3c1OC1C[C@@H](O)C=C[C@@]31CCN(C)C2 (stereo not given in full)
inactive: Potency [16] | Potency [7] | Potency [12] | Potency [14] | Potency [15]
active: Potency [1] 14.8 µM | Potency [3] 4.18 µM | Potency [11] 16.6 µM | Potency [13] 20.9 µM

CC(C)C(=O)Nc1ncc(-c2cc(C(F)F)nn2-c2c(Cl)cccc2Cl)s1
active: Potency [1] 23.5 µM | Potency [16] 10.5 µM | Potency [2] 23.5 µM | Potency [5] 20.9 µM | Potency [17] 14.8 µM | Potency [6] 26.4 µM | Potency [7] 16.6 µM

CC(C)=CC[C@@H](O)C1=CC(=O)c2c(O)ccc(O)c2C1=O
active: Potency [1] 16.6 µM | Potency [2] 0.296 µM | Potency [3] 0.372 µM | Potency [4] 7.43 µM | Potency [5] 5.26 µM | Potency [17] 20.9 µM | Potency [6] 0.935 µM | Potency [7] 18.7 µM | Potency [8] 14.8 µM | Potency [18] 0.418 µM | Potency [10] 0.418 µM | Potency [11] 0.264 µM | Potency [12] 1.18 µM | Potency [13] 0.662 µM | Potency [14] 0.264 µM | Potency [15] 3.32 µM

O=C(Nc1c(Cl)cncc1Cl)c1ccc(OC(F)F)c(OCC2CC2)c1
inactive: Potency [1] | Potency [3] | Potency [4] | Potency [17] | Potency [6] | Potency [7] | Potency [18] | Potency [14] | Potency [15]
active: Potency [2] 37.2 µM | Potency [11] 23.5 µM | Potency [12] 0.0012 µM | Potency [13] 23.5 µM

COc1cc(N2CCC(N3CCN(C)CC3)CC2)ccc1Nc1ncnc(Nc2ccccc2S(=O)(=O)C(C)C)n1
inactive: Potency [16] | Potency [7]
active: Potency [1] 5.26 µM | Potency [2] 14.8 µM | Potency [6] 23.5 µM

CC(C)C(=O)Oc1ccc(CO)cc1[C@H](CCN(C(C)C)C(C)C)c1ccccc1
inactive: Potency [1] | Potency [16] | Potency [4] | Potency [5] | Potency [17] | Potency [7] | Potency [11] | Potency [12] | Potency [14] | Potency [15]
active: Potency [6] 14.8 µM

O=C(O)c1cc(O)c2c(c1)C(=O)c1cccc(O)c1C2=O
inactive: Potency [1] | Potency [4] | Potency [7] | Potency [11] | Potency [12] | Potency [13]
active: Potency [9] 2.15 µM | Potency [10] 38.2 µM

C=CCc1ccc(O)c(-c2ccc(O)c(CC=C)c2)c1
active: Potency [1] 20.9 µM | Potency [2] 18.7 µM | Potency [17] 23.5 µM | Potency [7] 20.9 µM | Potency [8] 23.5 µM | Potency [13] 18.7 µM

CC(C)(C)NC(=O)Nc1cccc(Nc2ncc(F)c(NC(C)(C)CO)n2)c1
active: Potency [1] 13.2 µM | Potency [2] 18.7 µM | Potency [7] 3.32 µM
inactive: Potency [4] | Potency [6] | Potency [8] | Potency [10] | Potency [11] | Potency [12]

C[C@]12CC[C@@H]3c4ccc(O)cc4CC[C@H]3[C@H]1C[C@@H](O)[C@H]2O
active: Potency [9] 13.2 µM
inactive: Potency [1] | Potency [4] | Potency [5] | Potency [8] | Potency [11] | Potency [12] | Potency [14] | Potency [15]

CC1(C)CCC(CN2CCN(c3ccc(C(=O)NS(=O)(=O)c4ccc(NCC5CCOCC5)c([N+](=O)[O-])c4)c(Oc4cnc5[nH]ccc5c4)c3)CC2)=C(c2ccc(Cl)cc2)C1
active: Potency [3] 20.9 µM | Potency [4] 0.264 µM | Potency [17] 0.118 µM | Potency [6] 0.0526 µM | Potency [7] 0.0833 µM | Potency [10] 18.7 µM | Potency [11] 23.5 µM | Potency [12] 10.5 µM | Potency [14] 14.8 µM | Potency [15] 18.7 µM
inactive: Potency [1]

CS(=O)c1ccc(-c2nc(-c3ccc(F)cc3)c(-c3ccncc3)[nH]2)cc1 (stereo not given)
inactive: Potency [12]
active: Potency [16] 34 µM | Potency [2] 3.4 µM | Potency [3] 2.15 µM | Potency [4] 48.1 µM | Potency [5] 8.55 µM | Potency [17] 21.5 µM | Potency [7] 21.5 µM | viability [19] 1.55% [at 92.2 µM] | Potency [11] 5.4 µM | Potency [13] 38.2 µM
